# Bioassay records from PubChem BioAssay.
# EBV gp42 block = Epstein-Barr virus gp42 inhibitors, primary screen, biochemical, uHTS, fluorescence polarization. Fluorescence polarization binding assay, mP read-out. inhibition, % (tested at 21.74 µM). hit rate 0.42% among 220,000. AID 1085, 2008; in the data active = inhibition above about 50%
# GLD-1 TGE inh = GLD-1/TGE RNA complex disruptors, primary screen, biochemical, fluorescence polarization. purified GLD-1 + fluorescein TGE RNA. inhibition, % at 5.96 µM. hit rate 0.44% among 320,000. AID 2280, 2010;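 active = percent inhibition above a per-plate cutoff, the plate mean of test compounds plus 3 SD, cut at about 30% in these data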
# Target sequence (Q17339 whole entry, looked up): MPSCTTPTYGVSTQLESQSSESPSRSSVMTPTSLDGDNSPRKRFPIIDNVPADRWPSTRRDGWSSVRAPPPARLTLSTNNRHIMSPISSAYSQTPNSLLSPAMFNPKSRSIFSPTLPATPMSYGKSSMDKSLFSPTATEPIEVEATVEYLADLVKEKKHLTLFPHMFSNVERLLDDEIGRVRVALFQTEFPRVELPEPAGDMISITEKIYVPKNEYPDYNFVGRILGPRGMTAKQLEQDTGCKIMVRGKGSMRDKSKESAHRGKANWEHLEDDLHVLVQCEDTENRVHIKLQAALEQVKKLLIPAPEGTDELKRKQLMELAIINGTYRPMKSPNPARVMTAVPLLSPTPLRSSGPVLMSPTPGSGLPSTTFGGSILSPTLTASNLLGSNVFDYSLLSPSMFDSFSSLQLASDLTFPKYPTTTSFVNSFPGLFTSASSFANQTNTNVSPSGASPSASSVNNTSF
# MEX-5 binding = MEX-5 zinc finger RNA-binding disruptors – biochemical, C. elegans, fluorescence polarization, MLPCN library, primary screen; hit rate 0.38% among 300,000; AID 1832, 2009; MEX-5/FITC-TCR2 RNA binding; active compounds read low; Zinc finger protein mex-5 (Caenorhabditis elegans), Q9XUB2; activity score (negative = inhibition of binding), % at 10 µM;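 active = inhibition past about -25% in most replicates, and total fluorescence under double the plate's negative control median, limit read from the data; inconclusive = replicates evenly split on the limit, or fluorescence at least double controls; inactive = too little inhibition in most replicates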
# BCLXL inh = inhibitors of human Bcl-xL, primary screen, biochemical, fluorescence polarization, HTS; Bcl-2-like protein 1 (Homo sapiens), Q07817; GST-Bcl-xL / FITC-Bim BH3 peptide fluorescence polarization; inhibition, % at 10.9 µM; hit rate 0.7% among 320,000; AID 2129, 2009;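 active = inhibition above the mean of all tested compounds plus 3 SD, cutoff set per campaign, cut at about 30% in these data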;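 also: inhibitors lower millipolarization by displacing the labeled peptide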
# MCL1 BIM primary = inhibitors of MCL1 binding to BIM-BH3, primary screen, biochemical, fluorescence polarization; inhibition, % at 10.9 µM; AID 2057, 2009; GST-MCL1 / FITC-Bim-BH3 fluorescence polarization; hit rate 0.68% among 320,000; Induced myeloid leukemia cell differentiation protein Mcl-1 (Homo sapiens), Q07820;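 active = inhibition above the mean inhibition of all tested compounds plus 3 SD, set per campaign, cut at about 40% in these data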;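 also: higher means more loss of mP so more displacement of Bim peptide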
# Bcl-xL conf = Bcl-xL inhibitors blocking Bim BH3 binding, confirmation, counter-screen for MCL1 inhibitor project, biochemical, fluorescence polarization | AID 2166, 2009 | inhibition, % at 10.9 µM | GST-Bcl-xL / FITC-Bim BH3 peptide FP binding | hit rate 54% among 1,700 | shares compounds with MCL1 BIM primary;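 active = inhibition above a cutoff equal to the mean inhibition of all tested compounds plus 3 SD, cut at about 30% in these data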
# MCL1 BIM confirm = inhibitors of MCL1 binding to BIM-BH3, confirmation, biochemical, fluorescence polarization, triplicate; shares compounds with MCL1 BIM primary; GST-MCL1 / FITC-Bim-BH3 fluorescence polarization; inhibition, % at 10.9 µM; hit rate 61% among 1,700; AID 2168, 2009;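 active = inhibition above the average of all tested compounds plus 3 SD, cut at about 40% in these data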
# A number is an active result; 0 = inactive; ? = inconclusive; - = not tested or not shown; + = active, no number. Rows were chosen to be rich in hits. Some 1.3% of all compounds tested hit in one or more screens of this group.
SMILES,EBV gp42 block,GLD-1 TGE inh,MEX-5 binding,BCLXL inh,MCL1 BIM primary,Bcl-xL conf,MCL1 BIM confirm
O=C(O)c1ccccc1-c1ccc(/C=c2\sc3nc4cc(Br)cnc4n3c2=O)o1,0,0,0,38,60,0,0
O=C(CN1CCN(S(=O)(=O)c2ccc(F)cc2)CC1)Nc1ccc(F)cc1F,-,0,0,0,174,0,0
Cc1ccc(NC(=O)c2cc(NC(=O)C3CC=CCC3C(=O)O)ccc2N2CCOCC2)cc1Cl (centres undefined),0,0,0,0,0,-,-
COc1ccc(Br)cc1/C=c1\sc2nc(-c3ccco3)nn2c1=O,-,0,0,40,80,0,50
COCC1CCN(Cc2c(C(=O)N3CCN(C4CCCCC4)CC3)nc3ccccn23)C1 (centres undefined),-,0,0,52,57,0,0
CCn1cc(CN2CCCC(C(=O)Nc3ccc(-c4cscn4)cc3)C2)c(C)n1 (centres undefined),-,0,0,0,0,-,-
COc1cc(N=Nc2c(O)c3ccccc3[nH]c2=O)c(OC)cc1N=Nc1ccccc1,0,0,0,0,0,-,-
CCOC(CCNC(=O)c1cn(C)c(=O)c2c1c1ccccc1n2C)OCC,-,0,0,0,0,-,-
CC(=O)OCC1=C(C(=O)O)N2C(=O)C(NC(=O)c3ccc(COc4c(C)cccc4Cl)o3)C2SC1 (centres undefined),0,0,0,0,43,0,51
COc1ccc(NC(=O)c2ccco2)cn1,-,60,0,70,75,64,86
Cc1cccc(-n2c(O)c(C=Nc3ccc4c(c3)OCO4)c3ccccc3c2=O)n1,0,0,-36,0,40,0,0
Cn1cnnc1SCC(=O)Nc1sc2c(c1C(N)=O)CCC2,65,0,0,0,56,0,56
O=C(O)c1ccc2c(c1)C1C=CCC1C(c1ccncc1)N2 (centres undefined),0,0,0,0,0,-,-
O=C(O)C1=C[C@H](c2coc3ccccc3c2=O)C[C@H](OCCCCO)O1,0,0,0,0,59,0,0
COc1cccc(-n2c(SCc3cc(=O)oc4cc(O)c(O)cc34)nc3ccccc3c2=O)c1,0,0,0,0,51,0,63
Clc1ccccc1C1=CC(c2ccco2)n2ncnc2N1 (centres undefined),0,0,0,49,50,34,44
CN(Cc1ccco1)C(=O)CSc1nn2c(=O)c(C(C)(C)C)nnc2s1,-,0,-,-,-,-,-
Cc1cc(C)n2c(=O)c3ccc(Cl)cc3nc2c1C#N,0,0,0,0,51,0,0
Cc1oc2c(cc(NS(=O)(=O)c3ccc(C(C)C)cc3)c3ccccc32)c1C(=O)O,-,32,0,69,75,110,138
COc1ccccc1CN=c1c([N+](=O)[O-])nn(-c2ccc3c(c2)OCCO3)n1O,0,0,0,0,0,-,-
CC(C)OCCCNC(=O)COc1ccc2oc3c(c2c1)CCCC3,-,0,0,0,0,-,-
CN(CC(=O)Nc1ccc(Cl)cc1)C(=O)CNC(=O)Cc1cccc2ccccc12,-,0,-,0,0,-,-
CCN(C(=O)CSc1nnc(SC)s1)c1c(N)n(Cc2ccccc2)c(=O)[nH]c1=O,-,59,-,84,93,0,0
N=C1CCC(=N)c2c1c(O)c1ccccc1c2O,69,107,0,125,150,119,144
Cc1ccc(-n2c(CNC(=O)c3cccs3)nnc2SCC(=O)NO)cc1,0,0,0,0,0,-,-
SMILES,EBV gp42 block,GLD-1 TGE inh,MEX-5 binding,BCLXL inh,MCL1 BIM primary,Bcl-xL conf,MCL1 BIM confirm
CCSc1nnc(N2C(=O)C(O)=C(C(=O)c3ccco3)C2c2cccc(OC)c2)s1 (centres undefined),-,79,0,60,60,65,76
O=C(O)c1ccccc1C1=Nc2ccc(O)cc2Oc2cc(O)ccc21,84,135,?,167,196,142,178
CCCCC1=CC2=C(c3ccco3)C(=O)C(C)(OC(=O)c3ccc(OC)cc3)C(=O)C2=CN1CCCOC(C)C (centres undefined),0,51,0,63,65,72,91
CCc1cccc2cc3c(N)c(C(=O)Nc4ccc(S(=O)(=O)N5CCCC5)cc4)sc3nc12,81,61,0,104,94,43,67
CCCC1Nc2ccc(C(=O)O)cc2C2C=CCC12 (centres undefined),0,0,-49,49,87,0,0
S=C1CCSc2ccc(Cl)cc2N1,0,-,0,-,-,-,-
O=C(COC(=O)C1CCCCC1)Nc1ccccc1OC(F)F,0,0,0,0,0,-,-
Cc1ccc(-c2cc(C(=O)Nc3ccccn3)c3ccccc3n2)o1,0,0,0,0,47,32,69
Cc1cc(Nc2ccccc2C(=O)O)n(-c2ccc([N+](=O)[O-])cc2)n1,0,0,0,0,0,-,-
CCOC(=O)c1c[nH]c2nc(C)ccc2c1=O,0,61,-47,78,85,70,89
COc1ccc(-c2ccc(N)cn2)cn1,-,0,-,0,0,-,-
CC1=C/C(=C/N(C)c2ccccc2)C(=O)S1,0,0,0,0,41,0,0
Cc1ccc(C)c(NC(=O)C(=O)NCC2CCCN2S(=O)(=O)c2cccs2)c1 (centres undefined),-,0,0,0,0,-,-
COc1cccc(C(=O)OCC(=O)Nc2sc3c(c2C(N)=O)CCC3)c1O,-,0,-,0,50,0,45
Cc1ccccc1-n1c(=O)c(C#N)cc2c(=O)n3ccccc3nc21,0,0,0,0,0,-,-
CC(=O)Nc1ccc(NC(=O)C2CCCN(S(=O)(=O)c3ccc(-n4cnnn4)cc3)C2)cc1 (centres undefined),-,0,0,0,0,-,-
CCOC(=O)/C=c1\s/c(=C\c2ccccc2C)c(=O)n1CC(=O)NCc1ccc2c(c1)OCO2,0,0,0,0,0,-,-
Cc1ccccc1C1C(C#N)=C2N=C(N)c3c(sc4c3CCCCC4)N2C2=C1C(=O)CCC2 (centres undefined),0,49,0,61,67,53,68
Cc1cc(C=O)c2c(c1)C=CC1(Oc3ccccc3C(=O)N1C)O2 (centres undefined),0,109,0,58,53,0,0
N#Cc1c(N2CCCC(O)C2)nc(N)c2c(N)nc3c(c12)CC(=O)N3C12CC3CC(CC(C3)C1)C2 (centres undefined),0,0,-,0,54,0,0
CCc1c(C)nc(SCC(=O)Nc2c(C)n(C)n(-c3ccccc3)c2=O)[nH]c1=O,0,0,0,0,0,-,-
c1ccc(Cn2c[n+](Cc3ccccc3)cn2)cc1,0,0,0,0,0,-,-
